Each structure is given as a SMILES string. Active and inactive are the calls of the source. How the source made its calls: active means hit-call score of the fitted dose curve at least 0.9, where 1 is the maximum; inactive means score below 0.9.

One may read the AC50 as the concentration giving half of the maximal activity seen.

Assay [1] is described as follows: ATG_GLI_CIS: Attagene CIS-FACTORIAL HepG2 Assay for human Zinc Finger Protein GLI1 (AID 2282945). The following applies: HepG2, Attagene cis-factorial reporter mRNA, GLI element; actives raise or lower the signal. Put shortly:
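HepG2 cells transiently transfected with cis-promoter multiplexed reporter units report endogenous transcription factor activity. After 24 h chemical exposure, reporter mRNA was quantified by RT-PCR, 6-FAM labelling, HpaI digestion and capillary electrophoresis, with bidirectional fitting against DMSO.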

In assay [2] the target is Bile acid receptor (Homo sapiens) (UniProt Q96RI1). As to the kind of experiment: ATG_IR1_CIS: Attagene CIS-FACTORIAL HepG2 Assay for human Nuclear Receptor Subfamily 1 Group H Member 4 (NR1H4), IR1 submotif (AID 2282946). The following applies: IR1 reporter transcription, actives raise or lower the signal. Summed up:
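Readout: reporter transcript levels by RT-PCR with fluorescent capillary electrophoresis, from HepG2 cells transiently transfected with multiplexed cis-regulated reporters and dosed 24 h. Gain- or loss-of-signal fitted versus DMSO negative control.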

Assay [3] in a line: ATG_GRE_CIS: Attagene CIS-FACTORIAL HepG2 Assay for human Glucocorticoid Response Elements (GRE) (AID 2282947). The following applies: HepG2 GRE cis-reporter, Attagene multiplex mRNA; actives raise or lower the signal. Summed up: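 Cells (HepG2) bearing transfected cis-promoter reporter transcription units were treated with chemical for 24 hours. Reporter mRNA was measured via RT-PCR with capillary electrophoresis, and activity was fitted in both directions relative to DMSO.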

Assay [4] can be described thus: ATG_ISRE_CIS: Attagene CIS-FACTORIAL HepG2 Assay for human Interferon Regulatory Factor 1 (IRF1) binding to an Interferon-Stimulated Response Element (ISRE) (AID 2282948). The following applies: HepG2 ISRE cis-reporter (Attagene), mRNA transcription readout; actives raise or lower the signal. Summed up: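 Uses HepG2 liver cells transfected with cis-regulated reporters and measures mRNA 24 h post-dosing through RT-PCR, primer-extension labelling and capillary electrophoresis, with DMSO as negative control.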

The nature of assay [5]: ATG_M_06_CIS: Attagene CIS-FACTORIAL HepG2 Assay for M06 Transcription Factor (Internal Marker) (AID 2282950). The following applies: HepG2 Attagene CIS-FACTORIAL M06 internal marker reporter; actives raise or lower the signal. Summed up:
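HepG2 cells transiently transfected with cis-regulated multiple reporter transcription units were exposed to chemical for 24 h; reporter mRNA was quantified by RT-PCR, 6-FAM primer labelling, HpaI digestion and capillary electrophoresis, fitted bidirectionally against DMSO.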

Assay [6] concerns the target Hypoxia-inducible factor 1-alpha (Homo sapiens) (UniProt Q16665). As to the kind of experiment: ATG_HIF1a_CIS: Attagene CIS-FACTORIAL HepG2 Assay for human Hypoxia Inducible Factor 1 (HIF1A) (AID 2282951). The following applies: HepG2 Attagene cis-factorial HIF1a reporter transcription; actives raise or lower the signal. Summed up: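 Endogenous-TF cis reporter readout, human HepG2 cells, 24 h incubation; mRNA detected via RT-PCR and capillary electrophoresis fluorescence; DMSO-normalised bidirectional fitting.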

In assay [7] the target is Hepatocyte nuclear factor 6 (Homo sapiens) (UniProt Q9UBC0). The experiment in a line: ATG_HNF6_CIS: Attagene CIS-FACTORIAL HepG2 Assay for human Hepatocyte Nuclear Factor 6 (HNF6) (AID 2282952). The following applies: HepG2 Attagene cis-factorial HNF6 reporter transcription; actives raise or lower the signal. Summed up:
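Readout: fluorescent reporter-transcript fragments resolved by capillary electrophoresis after RT-PCR, reflecting endogenous factor activity in transfected HepG2. Exposure 24 h. Gain or loss of signal fitted bidirectionally against DMSO.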

Assay [8] addresses Heat shock factor protein 1 (Homo sapiens) (UniProt Q00613). The experiment in a line: ATG_HSE_CIS: Attagene CIS-FACTORIAL HepG2 Assay for human Heat Shock Transcription Factor 1 (HSE) (AID 2282953). The following applies: HepG2 HSE cis-reporter, Attagene RNA transcription; actives raise or lower the signal. Summed up:
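HepG2 cells transiently transfected with multiple reporter transcription units under cis-regulatory promoter control, measuring endogenous transcription factor activity. After 24 h chemical exposure, reporter mRNA quantified by RT-PCR, fluorescent labelling, HpaI digestion and capillary electrophoresis; bidirectional fit versus DMSO.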

Assay [9] is described as follows: ATG_MRE_CIS: Attagene CIS-FACTORIAL HepG2 Assay for human Metal Responsive Element (MRE) (AID 2282954). The following applies: HepG2 MRE cis-reporter transcription, Attagene multiplex; actives raise or lower the signal. Put shortly:
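Cells were transfected with cis-promoter reporter transcription units, then dosed for 24 h. RNA was reverse-transcribed, amplified, fluorescently labelled and resolved by capillary electrophoresis, and activity was fitted in both directions relative to DMSO.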

The nature of assay [10]: ATG_PBREM_CIS: Attagene CIS-FACTORIAL HepG2 Assay for human Phenobarbital-responsive Enhancer Module (PBREM) (AID 2282955). The following applies: HepG2 PBREM cis-reporter, Attagene multiplexed transcription; actives raise or lower the signal. Summed up: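 Readout: reporter mRNA, fluorescent RT-PCR fragments separated by capillary electrophoresis. System: HepG2 transiently transfected with cis-regulated reporter units. Exposure: 24 h. Analysis: bidirectional, DMSO baseline.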

Assay [11] has as its target Paired box protein Pax-6 (Homo sapiens) (UniProt P26367). The experiment in a line: ATG_Pax6_CIS: Attagene CIS-FACTORIAL HepG2 Assay for human Paired Box 6 (PAX6) (AID 2282956). The following applies: HepG2 CIS-FACTORIAL PAX6 reporter transcription, RNA readout; actives raise or lower the signal. Put shortly:
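DMSO-referenced bidirectional fits of reporter mRNA fluorescence; HepG2 with transient cis-promoter MRTUs, 24 h post-dose, RT-PCR plus capillary electrophoresis detection.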

Assay [12] can be described thus: ATG_Sox_CIS: Attagene CIS-FACTORIAL HepG2 Assay for human SRY-box transcription factor (SOX) (AID 2282960). The following applies: HepG2 Attagene cis-factorial SOX reporter, mRNA; actives raise or lower the signal. Summed up:
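Using transiently transfected HepG2 cells, reporter transcription driven by cis elements was assessed 24 h after dosing. Signal was fluorescence of capillary-separated RT-PCR products, with DMSO defining baseline activity.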

In assay [13] the target is Transcription factor Sp1 (Homo sapiens) (UniProt P08047). The experiment in a line: ATG_Sp1_CIS: Attagene CIS-FACTORIAL HepG2 Assay for human Specificity Protein 1 (Sp1) (AID 2282961). The following applies: HepG2 Sp1 cis-reporter transcription, actives raise or lower the signal. Summed up: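 After transient transfection of HepG2 cells with cis-promoter reporter units and 24 h chemical treatment, reporter transcripts were quantified by RT-PCR and capillary electrophoresis fluorescence. Gain- and loss-of-signal fitted against DMSO.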

Assay [14] can be described thus: ATG_SREBP_CIS: Attagene CIS-FACTORIAL HepG2 Assay for human Sterol Regulatory Element Binding (SREBP) (AID 2282962). The following applies: HepG2 Attagene cis-factorial SREBP reporter, mRNA; actives raise or lower the signal. Put shortly: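 In this cis-format assay, HepG2 liver cells express reporters controlled by promoter elements responsive to native transcription factors. Exposure lasts 24 h; reporter mRNA fluorescence from capillary electrophoresis gives the signal, fitted bidirectionally against DMSO.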

The target of assay [15] is Signal transducer and activator of transcription 3 (Homo sapiens) (UniProt P40763). The experiment in a line: ATG_STAT3_CIS: Attagene CIS-FACTORIAL HepG2 Assay for human Signal Transducer and Activator of Transcription 3 (STAT3) (AID 2282963). The following applies: HepG2, Attagene cis-factorial STAT3 reporter transcription; actives raise or lower the signal. Summed up: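 HepG2, MRTU-transfected, 24 h dosing. RNA → RT → PCR → FAM label → HpaI → CE. Bidirectional fit vs DMSO.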

Assay [16] in a line: ATG_PXRE_CIS: Attagene CIS-FACTORIAL HepG2 Assay for human Pregnane X Receptor Element (PXRE) (AID 2282957). The following applies: HepG2 Attagene CIS-FACTORIAL PXRE reporter, mRNA; actives raise or lower the signal. Summed up: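 Read-out: fluorescence of reporter-specific RT-PCR products resolved by capillary electrophoresis, fitted bidirectionally relative to DMSO. Human HepG2 liver cells carried transfected cis-promoter reporter units and were exposed to chemicals for 24 h.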

Assay [17] in a line: ATG_PPRE_CIS: Attagene CIS-FACTORIAL HepG2 Assay for human Peroxisome Proliferator-activated Response Element (PPRE) (AID 2282958). The following applies: HepG2 PPRE cis-element reporter, Attagene transcription factor profiling; actives raise or lower the signal. Put shortly: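 After human HepG2 hepatoma cells were transiently transfected with cis-promoter reporter constructs, they were exposed to test chemicals for 24 hours. Reporter RNA was then reverse-transcribed, PCR-amplified, FAM-labeled, HpaI-digested and quantified by capillary electrophoresis.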

A short description of assay [18]: ATG_TA_CIS: Attagene CIS-FACTORIAL HepG2 Assay for human TA Basal Promoter (AID 2282964). The following applies: HepG2 Attagene CIS-factorial TA basal promoter reporter; actives raise or lower the signal. Put shortly:
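HepG2 cells transiently transfected with multiplexed cis-promoter reporter units, dosed 24 h. Reporter mRNA measured by RT-PCR, 6-FAM labelling, HpaI digestion and capillary electrophoresis; bidirectional fit versus DMSO baseline, serving as background control.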

A short description of assay [19]: ATG_M_32_CIS: Attagene CIS-FACTORIAL HepG2 Assay for M32 Transcription Factor (Internal Marker) (AID 2282949).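 Further: background control marker of the multiplexed CIS panel rather than a real target.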 The following applies: HepG2 Attagene cis-factorial M32 reporter, mRNA; actives raise or lower the signal. Summed up:
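HepG2 transfectants (cis-regulated reporter transcription units) dosed 24 h. Reporter mRNA by RT-PCR plus CE, analysed as gain or loss relative to DMSO.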

Assay [20] is described as follows: ATG_RORE_CIS: Attagene CIS-FACTORIAL HepG2 Assay for human RAR-related Orphan Receptor Element (RORE) (AID 2282959). The following applies: HepG2 Attagene cis-factorial RORE reporter, mRNA; actives raise or lower the signal. Put shortly: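 Measured here: transcript induction of a cis-regulated reporter in HepG2 cells transiently transfected via FuGene 6. After 24 h, RNA was processed by RT-PCR and fluorescent capillary electrophoresis; DMSO defined baseline activity.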

Chain of Bile acid receptor (Homo sapiens) (Q96RI1 whole entry, looked up): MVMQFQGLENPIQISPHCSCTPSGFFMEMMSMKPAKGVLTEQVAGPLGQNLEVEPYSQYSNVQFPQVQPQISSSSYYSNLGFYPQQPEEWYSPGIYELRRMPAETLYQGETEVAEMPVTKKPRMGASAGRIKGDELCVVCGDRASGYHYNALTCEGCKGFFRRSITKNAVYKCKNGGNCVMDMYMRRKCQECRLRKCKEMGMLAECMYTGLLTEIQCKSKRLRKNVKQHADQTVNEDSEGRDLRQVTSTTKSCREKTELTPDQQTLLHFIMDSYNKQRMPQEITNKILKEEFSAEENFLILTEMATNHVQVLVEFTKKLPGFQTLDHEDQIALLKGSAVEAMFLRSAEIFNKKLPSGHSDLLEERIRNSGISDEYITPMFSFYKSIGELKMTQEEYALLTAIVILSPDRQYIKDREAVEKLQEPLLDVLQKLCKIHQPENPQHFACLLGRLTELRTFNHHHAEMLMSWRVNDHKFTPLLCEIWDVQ
Chain of Transcription factor Sp1 (Homo sapiens) (P08047 whole entry, looked up): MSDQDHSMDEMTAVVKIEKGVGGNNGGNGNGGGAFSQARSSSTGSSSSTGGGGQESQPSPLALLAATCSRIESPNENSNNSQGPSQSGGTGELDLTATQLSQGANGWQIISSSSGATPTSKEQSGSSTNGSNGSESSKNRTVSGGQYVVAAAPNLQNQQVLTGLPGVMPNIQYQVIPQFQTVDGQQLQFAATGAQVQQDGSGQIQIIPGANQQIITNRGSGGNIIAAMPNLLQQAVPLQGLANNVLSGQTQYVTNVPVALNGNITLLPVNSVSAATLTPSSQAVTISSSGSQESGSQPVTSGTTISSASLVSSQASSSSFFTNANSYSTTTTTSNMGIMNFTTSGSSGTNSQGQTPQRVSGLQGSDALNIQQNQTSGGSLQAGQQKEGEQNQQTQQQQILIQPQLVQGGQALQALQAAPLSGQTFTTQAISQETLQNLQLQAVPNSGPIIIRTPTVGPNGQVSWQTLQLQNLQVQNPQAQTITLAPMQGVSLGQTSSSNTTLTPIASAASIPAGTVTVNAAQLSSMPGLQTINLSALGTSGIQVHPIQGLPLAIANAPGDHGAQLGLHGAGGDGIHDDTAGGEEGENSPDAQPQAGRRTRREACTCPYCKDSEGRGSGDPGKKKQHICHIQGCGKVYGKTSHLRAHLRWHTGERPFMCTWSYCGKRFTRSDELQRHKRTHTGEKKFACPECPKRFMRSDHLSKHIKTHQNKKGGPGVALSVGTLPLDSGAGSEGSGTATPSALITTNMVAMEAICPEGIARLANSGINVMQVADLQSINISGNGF
Chain of Hypoxia-inducible factor 1-alpha (Homo sapiens) (Q16665 whole entry, looked up): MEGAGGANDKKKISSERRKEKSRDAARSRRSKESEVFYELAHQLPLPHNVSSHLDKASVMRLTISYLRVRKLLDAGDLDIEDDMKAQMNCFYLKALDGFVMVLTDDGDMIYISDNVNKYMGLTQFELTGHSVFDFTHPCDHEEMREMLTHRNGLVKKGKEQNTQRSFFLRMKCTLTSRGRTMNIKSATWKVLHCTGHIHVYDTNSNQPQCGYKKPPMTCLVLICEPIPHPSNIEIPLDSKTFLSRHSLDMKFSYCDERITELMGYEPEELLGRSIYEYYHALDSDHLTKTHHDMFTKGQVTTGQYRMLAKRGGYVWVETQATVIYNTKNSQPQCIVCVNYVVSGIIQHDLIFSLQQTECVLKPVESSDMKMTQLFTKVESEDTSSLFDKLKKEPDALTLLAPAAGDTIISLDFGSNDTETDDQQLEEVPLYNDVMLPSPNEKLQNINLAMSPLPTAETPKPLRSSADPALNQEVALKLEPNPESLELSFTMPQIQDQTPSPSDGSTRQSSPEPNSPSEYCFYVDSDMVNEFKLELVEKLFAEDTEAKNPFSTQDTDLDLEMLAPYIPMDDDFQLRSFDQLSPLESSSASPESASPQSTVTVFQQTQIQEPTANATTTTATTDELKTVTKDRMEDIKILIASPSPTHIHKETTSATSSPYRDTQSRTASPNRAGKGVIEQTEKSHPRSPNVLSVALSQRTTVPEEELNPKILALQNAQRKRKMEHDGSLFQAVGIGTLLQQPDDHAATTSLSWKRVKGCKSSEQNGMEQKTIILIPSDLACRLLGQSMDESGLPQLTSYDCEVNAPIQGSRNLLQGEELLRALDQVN
Chain of Hepatocyte nuclear factor 6 (Homo sapiens) (Q9UBC0 whole entry, looked up, the tested form may be a part): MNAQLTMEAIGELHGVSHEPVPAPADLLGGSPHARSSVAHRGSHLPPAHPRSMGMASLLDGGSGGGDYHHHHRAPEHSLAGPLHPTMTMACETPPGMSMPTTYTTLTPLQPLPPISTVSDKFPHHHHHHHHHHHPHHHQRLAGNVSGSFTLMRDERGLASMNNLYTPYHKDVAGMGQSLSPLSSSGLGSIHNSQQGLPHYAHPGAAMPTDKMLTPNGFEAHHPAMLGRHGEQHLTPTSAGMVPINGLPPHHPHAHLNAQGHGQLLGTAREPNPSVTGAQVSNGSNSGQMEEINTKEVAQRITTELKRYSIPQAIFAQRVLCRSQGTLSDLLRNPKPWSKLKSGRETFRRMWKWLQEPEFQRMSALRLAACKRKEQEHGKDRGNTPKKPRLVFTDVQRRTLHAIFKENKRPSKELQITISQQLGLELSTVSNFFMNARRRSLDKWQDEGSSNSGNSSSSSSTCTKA
Chain of Paired box protein Pax-6 (Homo sapiens) (P26367 whole entry, looked up): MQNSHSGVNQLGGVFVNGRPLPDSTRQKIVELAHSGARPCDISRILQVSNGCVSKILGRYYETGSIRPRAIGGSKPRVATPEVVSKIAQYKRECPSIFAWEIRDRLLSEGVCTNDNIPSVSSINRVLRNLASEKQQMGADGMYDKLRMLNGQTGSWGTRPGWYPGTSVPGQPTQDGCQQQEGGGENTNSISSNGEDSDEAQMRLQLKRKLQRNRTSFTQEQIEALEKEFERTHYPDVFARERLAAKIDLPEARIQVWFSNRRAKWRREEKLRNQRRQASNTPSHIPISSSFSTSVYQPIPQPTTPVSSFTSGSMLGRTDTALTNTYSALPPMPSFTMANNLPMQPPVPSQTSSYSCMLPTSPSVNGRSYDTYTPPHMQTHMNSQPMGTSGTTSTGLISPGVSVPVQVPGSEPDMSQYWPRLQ
Chain of Signal transducer and activator of transcription 3 (Homo sapiens) (P40763 whole entry, looked up): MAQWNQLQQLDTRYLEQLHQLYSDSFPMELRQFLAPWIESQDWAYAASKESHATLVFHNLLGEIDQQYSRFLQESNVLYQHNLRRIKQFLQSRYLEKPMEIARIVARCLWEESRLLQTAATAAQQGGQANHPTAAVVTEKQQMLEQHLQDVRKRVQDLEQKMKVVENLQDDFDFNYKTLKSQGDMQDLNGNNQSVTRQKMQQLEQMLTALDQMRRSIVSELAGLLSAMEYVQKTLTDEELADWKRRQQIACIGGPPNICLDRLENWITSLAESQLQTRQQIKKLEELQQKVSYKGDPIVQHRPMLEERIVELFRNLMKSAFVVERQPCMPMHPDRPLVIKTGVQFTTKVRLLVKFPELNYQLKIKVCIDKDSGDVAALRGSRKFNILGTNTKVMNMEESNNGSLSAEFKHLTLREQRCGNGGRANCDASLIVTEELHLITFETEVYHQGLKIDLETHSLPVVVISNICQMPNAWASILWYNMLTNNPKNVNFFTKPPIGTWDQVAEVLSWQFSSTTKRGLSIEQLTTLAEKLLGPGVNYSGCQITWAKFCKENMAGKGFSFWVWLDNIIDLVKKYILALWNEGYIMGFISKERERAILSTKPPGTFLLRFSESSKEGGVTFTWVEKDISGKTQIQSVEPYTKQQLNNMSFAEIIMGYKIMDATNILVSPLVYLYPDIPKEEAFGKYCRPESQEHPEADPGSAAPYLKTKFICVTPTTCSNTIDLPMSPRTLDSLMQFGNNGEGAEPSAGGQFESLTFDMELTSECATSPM
Chain of Heat shock factor protein 1 (Homo sapiens) (Q00613 whole entry, looked up): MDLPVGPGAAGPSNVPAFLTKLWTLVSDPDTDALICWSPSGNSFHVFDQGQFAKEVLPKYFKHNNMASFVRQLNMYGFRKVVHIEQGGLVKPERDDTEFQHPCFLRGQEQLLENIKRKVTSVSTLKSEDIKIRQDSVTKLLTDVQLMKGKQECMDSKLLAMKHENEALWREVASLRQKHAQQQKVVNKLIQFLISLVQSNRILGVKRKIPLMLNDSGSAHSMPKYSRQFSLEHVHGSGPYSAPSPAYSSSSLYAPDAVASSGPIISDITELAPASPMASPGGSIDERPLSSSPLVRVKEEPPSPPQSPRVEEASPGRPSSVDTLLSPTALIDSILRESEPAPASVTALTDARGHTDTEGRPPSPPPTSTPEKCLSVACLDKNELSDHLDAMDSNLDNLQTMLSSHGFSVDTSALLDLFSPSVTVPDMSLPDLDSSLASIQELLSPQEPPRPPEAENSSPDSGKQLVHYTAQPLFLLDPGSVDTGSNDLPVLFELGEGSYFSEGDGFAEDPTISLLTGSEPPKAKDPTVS

With `CCc1cccc(C)c1N(C(=O)CS(=O)(=O)O)C(C)COC` (centres undefined), the molecule was classed as inactive in assay [1], in [2], in [3], in [4], in assay [5] and in assay [6]. The outcome in assay [7], in [8], in [9], in assay [10], in [11] and in assay [12] was inactive. Besides, the molecule was called inactive in [13], in assay [14] and in assay [15].

In the case of `CC12CCC(CC1)C(C)(C)O2`, the call in assay [1], in assay [2], in assay [3], in [4], in assay [5] and in assay [6] was inactive. Further, the call in assay [7], in assay [8], in assay [9], in assay [11], in assay [16] and in assay [17] was inactive. Besides, the result in assay [12], in [13], in [14], in assay [15] and in assay [18] was inactive.

Turning to `CCCCCCCCCCCCCc1ccccc1`, the result in assay [1], in assay [2], in [4], in assay [19], in assay [5] and in [6] was inactive. For the same molecule, the result in assay [7], in assay [8], in [9], in assay [11], in assay [16] and in assay [17] was inactive. Also, the outcome in assay [20], in assay [12], in assay [13], in assay [14] and in assay [15] was inactive.

Turning to `O=c1c(O)c(-c2ccc(O)cc2O)oc2cc(O)cc(O)c12`, the call in assay [1], in assay [2], in assay [3], in [4], in assay [19] and in assay [5] was inactive. The result in assay [7], in assay [8], in [9], in assay [10], in [13] and in assay [14] was inactive. The molecule was classed as inactive in [15] and in [18]. The AC50 in [16] is 26.5 µM (active).

These data come from PubChem BioAssay (EPA / NIEHS).
